# Data as given in paper PMC7862700, “An all-to-all approach to the identification of sequence-specific readers for epigenetic DNA modifications on cytosine”.
# Experiments:
# Assay in all cases: DAPPL (digital affinity profiling via proximity ligation, sequencing); 10 mM Tris-HCl pH 7.5, 50 mM NaCl, 1 mM DTT, 4% glycerol, room temperature, 30 min; GST-TFs on glutathione beads, 16-mer random dsDNA library, 0.1% formaldehyde crosslink after washing; high values mean tight binding
# FLI1 = biological target: T1, FLI1 (Homo sapiens, UniProt Q01543 1-452); settings: protein: recombinant; tags: N-terminal GST; dsDNA, one strand shown
# T1 sequence: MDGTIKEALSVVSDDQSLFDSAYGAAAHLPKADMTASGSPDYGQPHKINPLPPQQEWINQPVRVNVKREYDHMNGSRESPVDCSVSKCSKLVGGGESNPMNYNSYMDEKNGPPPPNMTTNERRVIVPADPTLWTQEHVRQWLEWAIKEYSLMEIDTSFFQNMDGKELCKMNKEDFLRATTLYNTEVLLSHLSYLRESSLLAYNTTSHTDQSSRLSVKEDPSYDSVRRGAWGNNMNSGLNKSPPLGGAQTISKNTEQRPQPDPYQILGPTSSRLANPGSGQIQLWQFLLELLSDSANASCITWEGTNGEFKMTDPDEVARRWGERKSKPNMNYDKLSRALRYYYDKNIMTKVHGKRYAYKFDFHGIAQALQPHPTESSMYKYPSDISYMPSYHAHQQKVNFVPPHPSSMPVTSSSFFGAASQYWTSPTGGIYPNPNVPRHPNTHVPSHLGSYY
# Outline: (§1)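 GST fusions of human transcription factors were expressed in yeast and captured with glutathione beads. Once given DNA barcodes and pooled alongside a tag-only sample, they were incubated for 30 min at room temperature with 200 nmole of a random double-stranded 16-mer DNA library in Tris/NaCl/DTT/glycerol buffer, then washed, crosslinked (0.1% formaldehyde), proximity-ligated, PCR-amplified and sequenced on an Illumina NextSeq500. The binding signal of each hexamer is its read frequency for a factor divided by its frequency for the tag-only sample.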
# ELK1 = biological target: T2, ELK1 (Homo sapiens, UniProt P19419 1-428); settings: protein: recombinant; tags: N-terminal GST; dsDNA, one strand shown
# T2 sequence: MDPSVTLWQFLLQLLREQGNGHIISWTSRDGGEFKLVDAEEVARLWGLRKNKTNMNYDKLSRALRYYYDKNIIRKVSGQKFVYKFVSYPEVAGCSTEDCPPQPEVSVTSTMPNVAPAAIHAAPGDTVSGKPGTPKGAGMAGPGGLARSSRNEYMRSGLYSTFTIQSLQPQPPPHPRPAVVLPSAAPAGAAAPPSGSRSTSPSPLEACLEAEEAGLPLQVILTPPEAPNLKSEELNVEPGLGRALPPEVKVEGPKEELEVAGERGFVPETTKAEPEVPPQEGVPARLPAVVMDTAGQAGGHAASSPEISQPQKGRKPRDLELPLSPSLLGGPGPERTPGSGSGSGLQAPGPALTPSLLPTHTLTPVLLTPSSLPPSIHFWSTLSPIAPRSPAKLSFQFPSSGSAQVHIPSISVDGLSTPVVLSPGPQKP
# Outline: as §1
# GABPA = biological target: T3, GABPA (Homo sapiens, UniProt Q06546 1-454); settings: protein: recombinant; tags: N-terminal GST; dsDNA, one strand shown
# T3 sequence: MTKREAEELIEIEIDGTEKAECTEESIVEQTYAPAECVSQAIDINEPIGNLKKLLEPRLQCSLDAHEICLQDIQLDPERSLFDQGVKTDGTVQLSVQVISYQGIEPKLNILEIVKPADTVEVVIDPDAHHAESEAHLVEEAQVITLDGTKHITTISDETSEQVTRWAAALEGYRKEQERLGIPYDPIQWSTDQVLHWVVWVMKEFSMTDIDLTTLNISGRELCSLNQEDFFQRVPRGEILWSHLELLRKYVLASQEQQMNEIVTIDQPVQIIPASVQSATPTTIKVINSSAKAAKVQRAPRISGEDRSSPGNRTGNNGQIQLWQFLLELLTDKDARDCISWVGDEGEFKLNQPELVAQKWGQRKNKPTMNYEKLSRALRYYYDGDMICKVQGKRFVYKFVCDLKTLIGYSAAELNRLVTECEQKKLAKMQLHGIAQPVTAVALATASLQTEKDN
# Outline: as §1
# ERG = biological target: T4, ERG (Homo sapiens, UniProt P11308 1-479); settings: protein: recombinant; tags: N-terminal GST; dsDNA, one strand shown
# T4 sequence: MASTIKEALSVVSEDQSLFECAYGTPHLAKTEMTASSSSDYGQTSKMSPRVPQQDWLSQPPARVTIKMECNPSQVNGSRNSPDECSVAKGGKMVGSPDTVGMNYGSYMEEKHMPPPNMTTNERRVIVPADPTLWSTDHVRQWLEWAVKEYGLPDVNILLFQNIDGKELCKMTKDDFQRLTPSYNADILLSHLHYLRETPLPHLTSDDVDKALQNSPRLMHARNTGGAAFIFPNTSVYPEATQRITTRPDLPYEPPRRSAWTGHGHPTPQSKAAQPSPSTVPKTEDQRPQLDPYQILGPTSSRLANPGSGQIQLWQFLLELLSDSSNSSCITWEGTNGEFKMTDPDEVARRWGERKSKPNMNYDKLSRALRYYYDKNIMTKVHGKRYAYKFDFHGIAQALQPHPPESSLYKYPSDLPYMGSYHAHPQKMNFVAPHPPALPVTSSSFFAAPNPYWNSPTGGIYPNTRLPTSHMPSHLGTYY
# Outline: as §1
# ELF1 = ELF1 (Homo sapiens, UniProt P32519 1-619); settings: protein: recombinant; tags: N-terminal GST; dsDNA, one strand shown
# Sequence of ELF1 (P32519 whole entry): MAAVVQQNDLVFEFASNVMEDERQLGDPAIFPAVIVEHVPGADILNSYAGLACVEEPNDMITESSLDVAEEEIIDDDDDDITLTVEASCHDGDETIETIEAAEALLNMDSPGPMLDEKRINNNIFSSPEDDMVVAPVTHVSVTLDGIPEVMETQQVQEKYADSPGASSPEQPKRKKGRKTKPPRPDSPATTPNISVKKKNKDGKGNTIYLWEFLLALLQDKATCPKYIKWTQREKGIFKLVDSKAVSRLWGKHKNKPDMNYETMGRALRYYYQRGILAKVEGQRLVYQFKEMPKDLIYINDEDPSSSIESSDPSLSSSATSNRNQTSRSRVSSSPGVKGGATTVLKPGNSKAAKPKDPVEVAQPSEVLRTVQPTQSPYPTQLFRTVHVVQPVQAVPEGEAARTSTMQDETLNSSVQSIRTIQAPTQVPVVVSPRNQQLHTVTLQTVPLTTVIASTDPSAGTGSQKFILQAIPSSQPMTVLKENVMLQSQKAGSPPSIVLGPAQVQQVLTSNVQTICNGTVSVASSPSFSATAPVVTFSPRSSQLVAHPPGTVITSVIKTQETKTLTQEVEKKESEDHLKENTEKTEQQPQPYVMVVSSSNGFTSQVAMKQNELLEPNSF
# Outline: as §1
# EHF = biological target: T5, EHF (Homo sapiens, UniProt Q9NZC4 1-300); settings: protein: recombinant; tags: N-terminal GST; dsDNA, one strand shown
# T5 sequence: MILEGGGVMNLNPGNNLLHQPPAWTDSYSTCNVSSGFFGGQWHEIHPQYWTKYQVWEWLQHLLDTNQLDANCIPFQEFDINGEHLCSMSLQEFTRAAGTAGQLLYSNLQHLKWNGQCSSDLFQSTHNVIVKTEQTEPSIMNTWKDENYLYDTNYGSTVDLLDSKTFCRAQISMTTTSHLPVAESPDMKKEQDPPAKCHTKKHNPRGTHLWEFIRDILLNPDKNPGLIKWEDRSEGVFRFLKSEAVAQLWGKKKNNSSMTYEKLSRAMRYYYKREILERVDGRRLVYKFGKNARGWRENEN
# Outline: as §1
# SPI1 = SPI1 (Homo sapiens, UniProt P17947 1-270); settings: protein: recombinant; tags: N-terminal GST; dsDNA, one strand shown
# Outline: as §1
# SPIB = SPIB (Homo sapiens, UniProt Q01892 1-262); settings: protein: recombinant; tags: N-terminal GST; dsDNA, one strand shown
# Sequence of SPIB (Q01892 whole entry): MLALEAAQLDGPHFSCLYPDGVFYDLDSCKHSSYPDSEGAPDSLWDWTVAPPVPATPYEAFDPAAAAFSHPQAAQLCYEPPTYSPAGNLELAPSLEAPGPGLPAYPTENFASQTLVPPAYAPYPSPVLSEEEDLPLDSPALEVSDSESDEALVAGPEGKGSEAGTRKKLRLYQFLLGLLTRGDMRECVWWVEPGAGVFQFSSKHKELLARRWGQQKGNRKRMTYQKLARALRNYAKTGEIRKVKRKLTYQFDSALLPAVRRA
# Outline: as §1
# ELK3 = biological target: T6, ELK3 (Homo sapiens, UniProt P41970 1-407); settings: protein: recombinant; tags: N-terminal GST; dsDNA, one strand shown
# T6 sequence: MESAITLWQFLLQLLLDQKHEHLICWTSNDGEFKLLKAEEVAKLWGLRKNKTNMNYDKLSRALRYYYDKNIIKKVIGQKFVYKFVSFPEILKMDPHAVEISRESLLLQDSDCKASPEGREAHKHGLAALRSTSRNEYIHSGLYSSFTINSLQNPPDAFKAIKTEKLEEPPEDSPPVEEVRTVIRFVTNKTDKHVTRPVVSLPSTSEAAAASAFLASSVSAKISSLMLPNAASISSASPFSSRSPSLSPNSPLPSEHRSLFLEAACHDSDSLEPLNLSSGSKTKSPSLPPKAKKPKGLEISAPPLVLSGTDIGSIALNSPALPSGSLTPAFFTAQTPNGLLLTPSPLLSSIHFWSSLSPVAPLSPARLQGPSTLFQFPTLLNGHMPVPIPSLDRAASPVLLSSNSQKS
# Outline: as §1
# FEV = biological target: T7, FEV (Homo sapiens, UniProt Q99581 1-238); settings: protein: recombinant; tags: N-terminal GST; dsDNA, one strand shown
# T7 sequence: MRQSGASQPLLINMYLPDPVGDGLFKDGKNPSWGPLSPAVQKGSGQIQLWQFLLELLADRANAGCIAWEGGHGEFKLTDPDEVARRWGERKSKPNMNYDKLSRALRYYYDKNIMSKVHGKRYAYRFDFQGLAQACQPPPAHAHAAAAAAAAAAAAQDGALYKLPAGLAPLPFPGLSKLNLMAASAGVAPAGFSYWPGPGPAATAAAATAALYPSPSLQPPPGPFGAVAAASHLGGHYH
# Outline: as §1
# ETV5 = ETV5 (Homo sapiens, UniProt P41161 1-510); settings: protein: recombinant; tags: N-terminal GST; dsDNA, one strand shown
# Sequence of ETV5 (P41161 whole entry): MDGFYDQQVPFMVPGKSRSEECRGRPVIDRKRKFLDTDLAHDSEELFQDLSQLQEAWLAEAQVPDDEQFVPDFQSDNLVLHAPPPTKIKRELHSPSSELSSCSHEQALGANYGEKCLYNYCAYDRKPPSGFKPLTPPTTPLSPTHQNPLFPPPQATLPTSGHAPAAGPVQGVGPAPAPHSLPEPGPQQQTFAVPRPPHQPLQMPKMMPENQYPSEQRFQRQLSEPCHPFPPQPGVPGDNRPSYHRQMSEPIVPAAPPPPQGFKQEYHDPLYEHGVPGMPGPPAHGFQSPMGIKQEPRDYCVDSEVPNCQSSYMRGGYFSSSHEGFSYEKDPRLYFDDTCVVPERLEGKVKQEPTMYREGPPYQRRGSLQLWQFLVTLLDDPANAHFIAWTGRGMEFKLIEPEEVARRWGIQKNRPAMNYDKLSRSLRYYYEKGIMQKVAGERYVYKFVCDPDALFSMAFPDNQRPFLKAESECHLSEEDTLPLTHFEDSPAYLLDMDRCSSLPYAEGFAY
# Outline: as §1
# HSF1 = HSF1 (Homo sapiens, UniProt Q00613 1-529); settings: protein: recombinant; tags: N-terminal GST; chain copies: 3; dsDNA, one strand shown
# Sequence of HSF1 (Q00613 whole entry): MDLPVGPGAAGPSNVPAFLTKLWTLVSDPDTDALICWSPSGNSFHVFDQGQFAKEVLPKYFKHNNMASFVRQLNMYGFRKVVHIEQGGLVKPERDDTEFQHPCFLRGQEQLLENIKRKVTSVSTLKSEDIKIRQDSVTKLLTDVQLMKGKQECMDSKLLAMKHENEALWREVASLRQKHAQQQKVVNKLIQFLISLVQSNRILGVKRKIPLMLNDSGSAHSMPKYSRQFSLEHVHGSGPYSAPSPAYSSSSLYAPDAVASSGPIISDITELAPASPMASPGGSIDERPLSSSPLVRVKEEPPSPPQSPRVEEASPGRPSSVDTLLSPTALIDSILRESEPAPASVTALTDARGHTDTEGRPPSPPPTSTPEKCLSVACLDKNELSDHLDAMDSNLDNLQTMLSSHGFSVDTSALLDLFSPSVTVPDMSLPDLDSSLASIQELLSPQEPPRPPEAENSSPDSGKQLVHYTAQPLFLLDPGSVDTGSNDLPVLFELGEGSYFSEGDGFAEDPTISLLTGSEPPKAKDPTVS
# Outline: as §1
# SPIC = biological target: T8, SPIC (Homo sapiens, UniProt Q8N5J4 1-248); settings: protein: recombinant; tags: N-terminal GST; dsDNA, one strand shown
# T8 sequence: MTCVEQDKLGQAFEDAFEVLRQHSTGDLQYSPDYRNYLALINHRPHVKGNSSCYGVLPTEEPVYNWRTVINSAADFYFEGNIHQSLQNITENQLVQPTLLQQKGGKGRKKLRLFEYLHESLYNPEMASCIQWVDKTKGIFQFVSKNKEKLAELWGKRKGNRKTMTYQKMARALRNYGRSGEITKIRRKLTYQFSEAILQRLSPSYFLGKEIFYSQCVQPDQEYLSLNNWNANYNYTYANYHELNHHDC
# Outline: as §1
# ELF4 = ELF4 (Homo sapiens, UniProt Q99607 1-663); settings: protein: recombinant; tags: N-terminal GST; dsDNA, one strand shown
# Sequence of ELF4 (Q99607 whole entry): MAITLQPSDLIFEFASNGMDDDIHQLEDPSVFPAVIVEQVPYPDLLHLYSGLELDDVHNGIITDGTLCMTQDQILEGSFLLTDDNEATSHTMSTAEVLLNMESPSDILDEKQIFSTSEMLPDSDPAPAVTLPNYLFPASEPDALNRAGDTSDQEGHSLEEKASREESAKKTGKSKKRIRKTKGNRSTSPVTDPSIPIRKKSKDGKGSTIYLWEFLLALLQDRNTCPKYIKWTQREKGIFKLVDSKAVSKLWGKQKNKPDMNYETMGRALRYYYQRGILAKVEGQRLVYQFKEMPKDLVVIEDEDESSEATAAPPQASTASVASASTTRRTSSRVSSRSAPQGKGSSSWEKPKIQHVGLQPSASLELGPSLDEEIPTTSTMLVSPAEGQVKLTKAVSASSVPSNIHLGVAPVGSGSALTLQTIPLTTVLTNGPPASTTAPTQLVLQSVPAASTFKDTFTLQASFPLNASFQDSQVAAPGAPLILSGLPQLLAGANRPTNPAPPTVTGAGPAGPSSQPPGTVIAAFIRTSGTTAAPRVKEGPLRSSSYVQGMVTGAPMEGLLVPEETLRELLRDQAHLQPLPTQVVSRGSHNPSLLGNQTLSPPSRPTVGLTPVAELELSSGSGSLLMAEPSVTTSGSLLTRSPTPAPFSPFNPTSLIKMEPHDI
# Outline: as §1
# ELK4 = biological target: T9, ELK4 (Homo sapiens, UniProt P28324-2 1-405); settings: protein: recombinant; tags: N-terminal GST; dsDNA, one strand shown
# T9 sequence: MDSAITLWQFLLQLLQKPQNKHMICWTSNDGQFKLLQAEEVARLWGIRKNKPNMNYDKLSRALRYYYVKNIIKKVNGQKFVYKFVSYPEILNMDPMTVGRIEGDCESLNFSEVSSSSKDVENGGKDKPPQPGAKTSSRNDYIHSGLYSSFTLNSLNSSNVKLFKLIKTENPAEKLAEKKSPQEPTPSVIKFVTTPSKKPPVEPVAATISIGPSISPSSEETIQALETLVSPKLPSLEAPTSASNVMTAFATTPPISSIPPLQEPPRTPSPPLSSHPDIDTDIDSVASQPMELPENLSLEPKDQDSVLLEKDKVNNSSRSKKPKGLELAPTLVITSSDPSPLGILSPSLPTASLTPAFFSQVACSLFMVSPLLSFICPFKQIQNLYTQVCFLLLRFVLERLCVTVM
# Outline: as §1
# ETV2 = biological target: T10, ETV2 (Homo sapiens, UniProt O00321 1-342); settings: protein: recombinant; tags: N-terminal GST; dsDNA, one strand shown
# T10 sequence: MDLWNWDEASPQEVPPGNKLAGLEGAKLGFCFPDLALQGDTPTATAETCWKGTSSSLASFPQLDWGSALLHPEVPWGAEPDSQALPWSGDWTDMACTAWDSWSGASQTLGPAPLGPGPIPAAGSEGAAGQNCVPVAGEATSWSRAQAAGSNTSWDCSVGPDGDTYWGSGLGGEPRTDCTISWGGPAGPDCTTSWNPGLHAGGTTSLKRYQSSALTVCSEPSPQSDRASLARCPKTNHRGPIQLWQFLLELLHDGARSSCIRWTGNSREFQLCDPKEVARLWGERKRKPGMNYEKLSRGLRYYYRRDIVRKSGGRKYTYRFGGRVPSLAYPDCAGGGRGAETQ
# Outline: as §1
# ELF3 = biological target: T11, ELF3 (Homo sapiens, UniProt P78545 1-371); settings: protein: recombinant; tags: N-terminal GST; dsDNA, one strand shown
# T11 sequence: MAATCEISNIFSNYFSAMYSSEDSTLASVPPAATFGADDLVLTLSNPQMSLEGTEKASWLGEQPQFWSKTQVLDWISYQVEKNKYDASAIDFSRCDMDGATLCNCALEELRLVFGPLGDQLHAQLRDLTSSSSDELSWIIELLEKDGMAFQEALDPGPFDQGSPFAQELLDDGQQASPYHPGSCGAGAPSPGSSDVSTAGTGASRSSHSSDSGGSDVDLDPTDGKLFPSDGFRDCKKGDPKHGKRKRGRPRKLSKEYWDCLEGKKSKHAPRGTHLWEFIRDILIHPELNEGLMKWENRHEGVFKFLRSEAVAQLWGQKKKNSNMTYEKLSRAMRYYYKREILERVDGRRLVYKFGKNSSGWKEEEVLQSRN
# Outline: as §1
# ETV1 = ETV1 (Homo sapiens, UniProt P50549 1-477); settings: protein: recombinant; tags: N-terminal GST; dsDNA, one strand shown
# Sequence of ETV1 (P50549 whole entry): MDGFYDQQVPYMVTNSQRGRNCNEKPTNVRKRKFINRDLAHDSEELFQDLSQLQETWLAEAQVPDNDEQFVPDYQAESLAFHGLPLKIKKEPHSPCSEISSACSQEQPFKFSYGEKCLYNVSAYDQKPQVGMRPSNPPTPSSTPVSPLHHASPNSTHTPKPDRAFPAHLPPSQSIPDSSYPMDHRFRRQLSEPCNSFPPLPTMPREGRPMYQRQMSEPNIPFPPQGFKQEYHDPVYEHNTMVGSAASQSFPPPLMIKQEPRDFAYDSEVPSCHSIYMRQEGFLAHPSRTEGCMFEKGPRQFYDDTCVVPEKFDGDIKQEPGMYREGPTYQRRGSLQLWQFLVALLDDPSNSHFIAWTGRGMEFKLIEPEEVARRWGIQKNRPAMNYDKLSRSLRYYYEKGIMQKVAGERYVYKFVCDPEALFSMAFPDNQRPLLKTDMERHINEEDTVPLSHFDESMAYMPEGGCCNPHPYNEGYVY
# Outline: as §1
sequence,measurement,setting,value
GCAAAA,binding signal,FLI1,"1.04 fold enrichment (6-mer frequency, TF over GST control)"
same,binding signal,ELK1,"1.08 fold enrichment (6-mer frequency, TF over GST control)"
same,binding signal,GABPA,"1.08 fold enrichment (6-mer frequency, TF over GST control)"
same,binding signal,ERG,"1.05 fold enrichment (6-mer frequency, TF over GST control)"
same,binding signal,ELF1,"1.09 fold enrichment (6-mer frequency, TF over GST control)"
same,binding signal,EHF,"1.14 fold enrichment (6-mer frequency, TF over GST control)"
same,binding signal,SPI1,"1.16 fold enrichment (6-mer frequency, TF over GST control)"
same,binding signal,SPIB,"1.13 fold enrichment (6-mer frequency, TF over GST control)"
same,binding signal,ELK3,"1.15 fold enrichment (6-mer frequency, TF over GST control)"
same,binding signal,FEV,"1.08 fold enrichment (6-mer frequency, TF over GST control)"
same,binding signal,ETV5,"1.07 fold enrichment (6-mer frequency, TF over GST control)"
same,binding signal,HSF1,"1.01 fold enrichment (6-mer frequency, TF over GST control)"
same,binding signal,SPIC,"1.06 fold enrichment (6-mer frequency, TF over GST control)"
same,binding signal,ELF4,"1.13 fold enrichment (6-mer frequency, TF over GST control)"
same,binding signal,ELK4,"1.16 fold enrichment (6-mer frequency, TF over GST control)"
same,binding signal,ETV2,"1.14 fold enrichment (6-mer frequency, TF over GST control)"
same,binding signal,ELF3,"1.2 fold enrichment (6-mer frequency, TF over GST control)"
same,binding signal,ETV1,"1.14 fold enrichment (6-mer frequency, TF over GST control)"
